CYP2C19 act – increases human CYP2C19 enzyme activity; P33261; 96,000 tested, under 10 active; AID 1025; activation factor at 5 µM; recombinant CYP2C19, luciferin-H EGE luminescence; active compounds read high; 0 = fully inhibited enzyme, 1 = untreated enzyme;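 active = activation factor of at least 2 at 5 µM in the primary screen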
Target sequence (P33261 whole entry, looked up): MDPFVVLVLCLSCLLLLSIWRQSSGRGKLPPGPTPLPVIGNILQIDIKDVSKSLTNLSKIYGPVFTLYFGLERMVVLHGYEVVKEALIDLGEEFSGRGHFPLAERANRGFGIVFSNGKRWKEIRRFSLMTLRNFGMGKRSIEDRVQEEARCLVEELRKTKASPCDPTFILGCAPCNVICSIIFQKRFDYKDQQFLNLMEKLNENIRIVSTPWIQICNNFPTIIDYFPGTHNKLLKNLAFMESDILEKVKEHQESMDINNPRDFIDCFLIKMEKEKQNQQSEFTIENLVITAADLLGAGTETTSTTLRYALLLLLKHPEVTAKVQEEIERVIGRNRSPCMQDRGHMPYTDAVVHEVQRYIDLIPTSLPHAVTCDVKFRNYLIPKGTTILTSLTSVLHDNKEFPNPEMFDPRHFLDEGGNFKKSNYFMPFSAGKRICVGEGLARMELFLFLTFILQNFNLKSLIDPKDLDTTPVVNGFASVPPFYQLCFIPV
CYP2C9 activ – increases human cytochrome P450 2C9 activity | P11712 | recombinant CYP2C9, luciferin-H conversion, luminescence; active compounds read high; factor 1 = untreated enzyme, 0 = blocked | activation factor at 5 µM | 1.4% of 96,000 active | AID 1024;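 active = activation factor of 2 or more for CYP2C9 at a 5 µM dose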
PLK1 kinase inh – blocks human PLK1 kinase activity; P53350; recombinant PLK1 kinase, TR-FRET peptide phosphorylation; inhibition, % at 10 µM; 0.53% of 97,000 active;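 active = inhibition of 50% or more in the single-concentration screen; inactive = inhibition below 50%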
Plk1 PBD FP – blocks phosphopeptide binding to human Plk1 polo box domain. P53350. Plk1 PBD phosphopeptide binding, fluorescence polarization. inhibition, %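 (tested at about 20 µM)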. 0.13% of 97,000 active. AID 693; in the data active = inhibition above about 34%, passing the limit was not always enough
CYP2C19 inhib – inhibitors of human CYP2C19; P33261; CYP2C19 Supersomes, luciferin-H EGE luminescence, 30 min; inhibition, % at 5 µM; 21% of 96,000 active;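 active = CYP2C19 inhibition above a set limit at 5 µM in the primary screen, cut at about 50% in these data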
CYP2C9 inhib – human CYP2C9 inhibition. 20% of 96,000 active. AID 777. CYP2C9 Supersomes, luciferin-H conversion, luminescence. inhibition, % at 5 µM;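 active = blocking of liver enzyme CYP2C9 beyond about 50% at 5 µM, limit read from the data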
Of the large screens only hits and unclear results are named; the others gave an inactive call. An excerpt weighted towards active compounds, which were near 28% of everything screened.

O=C(Nc1ccccc1)OC(CN1CCCCC1)C(F)(F)F (stereo not given)	none
CC(C)c1ccc(-c2nc(N3CCOCC3)[nH]c(=O)c2C#N)cc1	none
CCC(=O)N(CCC1(C(C)C)CCOC(C)(C)C1)Cc1ccco1 (stereo not given)	CYP2C19 inhib 58.6
COCCn1cc(C(=O)N2CCC(C)CC2)c2c3ccccc3n(C)c2c1=O	none
CC1=CN2CC(O)CN=C2C=C1 (stereo not given)	none
CC(=O)N(Cc1cc2c(C)cc(C)cc2[nH]c1=O)C1CCCCC1	CYP2C9 inhib 63
Cc1ccc(NC(=O)CC2Oc3ccccc3NC2=O)c(C)c1 (stereo not given)	none
COc1ccc(CNC(=O)CSc2nnnn2-c2ccccc2)cc1	CYP2C19 inhib 89.2, CYP2C9 inhib 72.8 (no result: PLK1 kinase inh, Plk1 PBD FP)
CC1=Nc2ccccc2/C1=C/c1sc(=O)n(CC(=O)N2CCCC2)c1O	none
COC(=O)c1cccc(COC(=O)c2ccc(N(C)C)cc2)c1	none (no result: CYP2C19 act, CYP2C9 activ, CYP2C19 inhib, CYP2C9 inhib)
O=C(/C=C/c1ccccc1Cl)NCc1ccccc1	CYP2C9 activ 2.1
Cn1ccnc1C(O)c1ccc(OCc2ccccc2)cc1 (stereo not given)	CYP2C19 inhib 50.7 (no result: PLK1 kinase inh, Plk1 PBD FP)
CCN(CC(=O)Nc1ccc2c(c1)OCO2)Cc1nc2ccccc2c(=O)[nH]1	CYP2C19 inhib 77, CYP2C9 inhib 81 (no result: PLK1 kinase inh, Plk1 PBD FP)
O=C(CSc1nnc(C2CC2)n1-c1ccccc1)NCCc1ccccc1	none
O=C1c2ccccc2S(=O)(=O)N1CC(O)COc1ccc(Cl)cc1 (stereo not given)	CYP2C19 inhib 100.4, CYP2C9 inhib 66.8 (no result: PLK1 kinase inh, Plk1 PBD FP)
Cc1ccc(S(=O)(=O)/C(C#N)=C/c2c(N3CCOCC3)nc3ccccn3c2=O)cc1	none
CCCCCC(=O)N/N=C(\C)c1ccccn1	CYP2C19 inhib 57
CCOC(=O)c1cnc(-n2nc(C)cc2C)nc1NCCO	none
O=C(CSc1nnc2scc(-c3ccccc3)n12)c1ccc2c(c1)OCCO2	PLK1 kinase inh 59
Cc1nc(C)c(C(=O)C2=C(O)C(=O)N(CCCn3ccnc3)C2c2ccc(Cl)cc2)s1 (stereo not given)	CYP2C9 inhib 58.9
CS(=O)(=O)N(CC(=O)NC1CCCC1)c1cccc(F)c1	none
Cc1nn(-c2ccccc2)c2c1C(c1cccs1)C(C#N)=C(N)O2 (stereo not given)	CYP2C9 inhib 79
Cc1ccnc(NS(=O)(=O)c2ccc(NC(=O)C34CC5CC(CC(C5)C3)C4)cc2)n1	none
O=Cc1cn(-c2ccccc2)nc1-c1cc2c(ccc3ccccc32)oc1=O	none
COC(=O)CN(c1ccc(C)c(Cl)c1)S(C)(=O)=O	CYP2C19 inhib 54
CCOC(=O)c1ccc(NC(=O)c2ccc(CN3CCOCC3)cc2)cc1	none
C=CCn1c(SCC(O)Cn2c3ccccc3c3ccccc32)nnc1-c1ccco1 (stereo not given)	CYP2C19 inhib 98, CYP2C9 inhib 90
O=C(CCN1CCN(c2ccccc2)CC1)Nc1ccccc1F	CYP2C19 inhib 75, CYP2C9 inhib 75
CC1=CC(C)(C)Nc2cc(C)c(C)cc21	CYP2C19 inhib 92
CCC/C(O)=C1\C(=O)CC(C)(C)CC1=Nc1ccc(OC)cc1OC	CYP2C19 inhib 97, CYP2C9 inhib 95
O=C(O)CCCn1c(=O)[nH]c2ccccc2c1=O	none
COC(=O)[C@H](C)NC(=O)COc1ccccc1	none
CC1CCCN(S(=O)(=O)c2cc(Cl)ccc2Cl)C1 (stereo not given)	CYP2C9 activ 2.4, CYP2C19 inhib 96
O=C(CSc1nnnn1C1CCCCC1)N1CCCC1	none
COc1ccc(Cl)cc1C(=O)CSc1nnnn1C1CCCC1	CYP2C19 inhib 75.8
CCn1c(=O)cc(SCC(=O)N2CCN(C3CCCCC3)CC2)c2ccccc21	CYP2C9 activ 2.4, CYP2C19 inhib 64.7
CCn1c(=O)c2c(nc(SCc3ccccn3)n2C)n(C)c1=O	none
Cc1oc(C(C)(C)C)cc1C(=O)N1CCCC1C(=O)O (stereo not given)	none (no result: CYP2C19 act, CYP2C9 activ, CYP2C19 inhib, CYP2C9 inhib)
OC(CNCC(c1ccco1)N1CCCCC1)c1ccccc1 (stereo not given)	none
NC(=O)Cn1nnc(-c2ccccc2NC(=O)c2cnccn2)n1	none
COc1ccc(OCC(=O)Nc2sc3c(c2C(=O)NCC2CCCO2)CCC3)cc1 (stereo not given)	CYP2C19 inhib 70, CYP2C9 inhib 95
CCC(C)Oc1cccc(C(=O)Nc2ccccc2N2CCOCC2)c1 (stereo not given)	CYP2C19 inhib 68, CYP2C9 inhib 73
N#CC(c1ccc(F)cc1)c1ccc(C(=O)c2ccccc2)cc1 (stereo not given)	CYP2C19 inhib 76, CYP2C9 inhib 91
Cc1cc(NC(=O)Cn2cnc3sc(C)c(-c4ccccc4)c3c2=O)no1	none (no result: CYP2C19 act, CYP2C9 activ, CYP2C19 inhib, CYP2C9 inhib)
Cc1ccc(-n2ncc3c(=O)n(CC#N)cnc32)cc1	none
O=S(=O)(NCc1ccc2c(c1)OCO2)c1cnc[nH]1	CYP2C19 inhib 70, CYP2C9 inhib 92
Cc1ccc(CNC(=O)c2cccc(OCc3c(C)noc3C)c2)cc1	CYP2C19 inhib 57.5
CC(NC(=O)Cn1c(=O)oc2cc(S(=O)(=O)N3CCCC3)ccc21)c1ccccc1 (stereo not given)	CYP2C9 inhib 90.0
O=c1c(/C=N/Nc2ccccc2)c(Sc2nnnn2-c2ccccc2)nc2ccccn12	CYP2C9 inhib 72.5
CCOC(=O)c1c(NC(=O)c2cccs2)sc2c1CCC2	none (no result: PLK1 kinase inh, Plk1 PBD FP)
Cc1onc(-c2c(F)cccc2Cl)c1C(=O)OCC(=O)Nc1c(C)n(C)n(-c2ccccc2)c1=O	none (no result: PLK1 kinase inh, Plk1 PBD FP)
O=S1(=O)C=C(SCc2ccccc2)Nc2ccccc21	CYP2C19 inhib 68.4, CYP2C9 inhib 63.2
CC1(C)CC(=O)C2=C(C1)OC(c1cccs1)C(C#N)=C2N (stereo not given)	CYP2C19 inhib 83, CYP2C9 inhib 68 (no result: PLK1 kinase inh, Plk1 PBD FP)
O=C1c2ccccc2C(=O)N1c1ncccn1	none (no result: PLK1 kinase inh, Plk1 PBD FP)
Cc1onc(-c2ccccc2)c1C(=O)NCc1ccccn1	none
Cc1nc2ccccc2c(=O)n1CCN1CCOCC1	none
CC1CCCC(C)N1CC(O)COCC1COc2ccccc2O1 (stereo not given)	none
COCc1cc(=O)[nH]c2cc(NC(=O)C(C)(C)CCl)c(C)cc12	none
O=C(COc1ccc(Cl)cc1)NCc1nnc(SCC(=O)NCc2ccc3c(c2)OCO3)o1	CYP2C9 inhib 70
COc1cc(C)nc(N2CCCC(C(=O)NC3CCC(C)CC3)C2)n1 (stereo not given)	none (no result: PLK1 kinase inh, Plk1 PBD FP)
CCN1CCn2c3c(c4cc(Br)ccc42)CCCC31 (stereo not given)	none (no result: CYP2C19 act, CYP2C9 activ, CYP2C19 inhib, CYP2C9 inhib)
CCOC(=O)C1=C(c2ccccc2)N=c2s/c(=C\c3cccc(O)c3)c(=O)n2C1c1cccs1 (stereo not given)	none (no result: CYP2C19 act, CYP2C9 activ, CYP2C19 inhib, CYP2C9 inhib)
Cc1ccc(S(=O)(=O)N2CCN(C(=O)C3Cc4ccccc4CN3C(=O)c3ccco3)CC2)cc1 (stereo not given)	none
O=C(CCN1CCN(Cc2ccccc2)CC1)Nc1cccc(Cl)c1	CYP2C9 inhib 54
CCCC(=O)NC(=S)Nc1ccccc1C(F)(F)F	CYP2C19 inhib 55, CYP2C9 inhib 50
Cc1ccc2nc(NC(=O)CSCC(=O)OCC(=O)c3ccc(Br)cc3)sc2c1	none

Screens (PubChem)
